The campaign covered roughly 310,000 compounds. About 18,000 (5.8%) were called active. Not shown: some 22% with an inconclusive outcome. Calls follow the shape of the dose curve; as a rule, active = well fitted inhibition curve with a large enough effect; inconclusive = small, poorly fitted or top-dose-only effect, or another doubt; inactive = no such curve, though single readings can be large or run the other way. Many of the other results were omitted from the sample, so actives are more common in it than they were.
experiment: Primary qHTS for delayed death inhibitors of the malarial parasite plastid, 48 hour incubation; details: P. falciparum luciferase growth in erythrocytes; series mostly up to 28.7 µM; activity change, negative = inhibition: at the top concentration
Outline: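 Luciferase-expressing parasites in RBCs, 2% Hct / 0.1% parasitemia final; RPMI 1640 + 0.5% Albumax; 37 C, 5% CO2, one generation; luminescence read-out, lower signal = inhibition.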
% is scaled to controls: 0 for no effect and ±100 for the full control effect; potency is read from the fitted curve at half-maximal effect.

Compound | activity change, negative = inhibition | Potency
CCOc1ccc(CCNC(=O)CCc2nnc3ccc(N4CCCC4)nn23)cc1OCC | -17.1% (inactive) | –
CCS(=O)(=O)Nc1cccc(-c2cc(-c3ccccc3)c3cc(C)ccc3n2)c1 | -16.1% (inactive) | –
CC1(C)CC(=O)C=C(Nc2ccccc2)C1 | -13.2% (inactive) | –
COc1ccccc1C(CNC(=O)c1cccc(S(=O)(=O)Nc2ccc(F)cc2)c1)N(C)C (stereo not drawn) | – | 13.1 µM (active)
Cc1ccccc1Nc1nnc(C)c(=O)[nH]1 | 2.34% (inactive) | –
O=C(O)c1cccc2c1C(=O)N(C1CCCC1)C2 | 1.91% (inactive) | –
O=c1onc(-c2c(F)cccc2F)n1-c1ccccc1Cl | 4.36% [at 0.00184 µM] (inactive) | –
Cn1c(CCC(=O)Nc2ccccc2F)nnc1SCC(=O)Nc1ccccc1Cl | -15.2% (inactive) | –
CC(C)(C)NC(=O)C(c1ccco1)N(Cc1ccc2c(c1)OCO2)C(=O)Cn1nnc2ccccc21 (stereo not drawn) | – | 8.28 µM (active)
CC(=O)c1cccc(NC(=S)N2CCN(S(C)(=O)=O)CC2)c1 | -7.77% (inactive) | –
COC(=O)C1=C(Nc2ccc(OC)cc2)C=C(C)C(C(=O)OC)C1c1ccc(C)cc1 (stereo not drawn) | – | 10.4 µM (active)
O=C(NC(Cc1ccc(O)cc1)C(=O)O)/C(=C/c1ccccc1)NC(=O)c1ccccc1 (stereo not drawn) | 78.7% (inactive) | –
COc1cccc(C(=O)NNC(=O)c2cccc(F)c2)c1 | 106% (inactive) | –
Clc1ccc(C2[C@H]3CN(CC4CCCCC4)[C@H](c4ccccc4)C34CC2(c2cccnc2)C4)cn1 (stereo partly drawn) | – | 3.7 µM (active)
CCc1sc(C(=O)N2CCN(CC(=O)Nc3cccc(F)c3)CC2)cc1C | 4.46% (inactive) | –
COc1cccc(NC(=O)NCc2ccc(F)cc2)c1 | 17.6% (inactive) | –
CCC(=O)c1ccc(OCC(=O)OCC(=O)NC2CCCCCC2)cc1 | -18.2% (inactive) | –
O=C(OCC(=O)N1CCCCCC1)c1cnc(Cl)c(Cl)c1 | -3.82% (inactive) | –
COc1cccc(N(CC(=O)NC2CCCC2)C(=O)CCCC(=O)Nc2ccccn2)c1 | -5.82% (inactive) | –
CC(C)c1nnc(NC(=O)CCC(=O)N2CCN(c3cccc(Cl)c3)CC2)s1 | 6.01% (inactive) | –
CCN(CC(=O)Nc1ccc(NC(C)=O)cc1)C(=O)CSC(=S)N1CCCC1 | -12.7% (inactive) | –
CN(C)S(=O)(=O)c1ccc(N2CCCC2)c(C(=O)NCc2ccccc2)c1 | -7.21% (inactive) | –
COc1ccc(CN2CC(C(=O)NC3CCCCC3)CC2=O)cc1 (stereo not drawn) | 6.73% (inactive) | –
Cn1nnnc1SCC(=O)Nc1nc2ccccc2s1 | 43.6% (inactive) | –
CC(C)(C)c1ccc(/C=C2\Oc3c(ccc(O)c3CN3CCN(CCO)CC3)C2=O)cc1 | – | 10.4 µM (active)
O=C(CN1CCN(C(=O)C2CCCO2)CC1)Nc1c(Cl)cccc1Cl (stereo not drawn) | 0.239% (inactive) | –

Compound | activity change, negative = inhibition | Potency
CSc1ccccc1NC(=O)c1cnc2sc(C)cn2c1=O | 74.1% (inactive) | –
NC(=O)CSC1=Nc2ccccc2C2=NC(CCC(=O)NCc3ccc(F)cc3)C(=O)N12 (stereo not drawn) | 16.7% (inactive) | –
O=C(Nc1ccccc1C(=O)NCCCn1ccnc1)c1ccc(Cl)cc1Cl | – | 9.28 µM (active)
O=C(Nc1ccc(Cl)c(Cl)c1)c1ccccc1NC(=O)C1CC=CCC1C(=O)O (stereo not drawn) | 5.71% (inactive) | –
Cc1ccc(NC(=O)COc2ccc(-n3ccnc3)cc2)cc1Cl | – | 9.28 µM (active)
COc1cc(C(=S)N2CCOCC2)cc(OC)c1OC(=O)c1ccc([N+](=O)[O-])cc1[N+](=O)[O-] | 34.1% (inactive) | –
CCOc1ccc(NC(=O)CN(C)C(=O)c2c(C)noc2C)cc1OCC | 5.49% (inactive) | –
COc1ccc2nc(SCc3ccccc3)nc(C)c2c1 | 255% (inactive) | –
COc1ccc(/C=N/NC(=O)c2ccccc2)cc1OS(=O)(=O)c1ccccc1 | – | 9.28 µM (active)
O=C(NCc1ccccc1)c1onc(CSc2nc3ccccc3[nH]2)c1C(=O)NCc1ccccc1 | – | 1.17 µM (active)
Cc1cccc(C)c1NC(=O)COC(=O)c1ccccc1O | 11.5% (inactive) | –
COC(=O)C(C)Oc1ccc2c(-c3cccc([N+](=O)[O-])c3)cc(=O)oc2c1 (stereo not drawn) | 0.049% (inactive) | –
COCCOC(=O)C1=C(C)N=c2s/c(=C\c3cccs3)c(=O)n2C1c1cccs1 (stereo not drawn) | – | 4.15 µM (active)
COc1cccc(CNC(=O)COC(=O)CN2C(=O)NC3(CCCCC3C)C2=O)c1 (stereo not drawn) | 4.63% (inactive) | –
c1ccc(C2CNCc3c2ccc2ccccc32)cc1 (stereo not drawn) | – | 10.4 µM (active)
COc1ccc(Cc2nc(-c3ccccn3)no2)cc1OC | 54.6% (inactive) | –
COc1ccc(CCNS(=O)(=O)c2ccc(C(=O)NCc3ccco3)cc2)cc1OC | -3.53% (inactive) | –
CCn1c(SCC(=O)NCC2CCCO2)nc2ccccc21 (stereo not drawn) | -21% (inactive) | –
COc1ccccc1CNS(=O)(=O)CC12CCC(CC1=O)C2(C)C (stereo not drawn) | 10.1% (inactive) | –
O=C(OCC(=O)N1CCCC1=O)c1cc(S(=O)(=O)N2CCOCC2)ccc1Cl | 5.49% (inactive) | –
Cc1ccc(CNS(=O)(=O)c2ccc3c(c2)N(C)CCO3)cc1 | 30.2% (inactive) | –
CC(CN1CCC(n2nccc2NC(=O)C2CCCC2)CC1)c1ccccc1 (stereo not drawn) | 33.6% (inactive) | –
Cc1nn(-c2ccccc2)c(C)c1NC(=O)CCl | – | 4.65 µM (active)
Cc1ccc(S(=O)(=O)NCCC(=O)Nc2cccc(S(N)(=O)=O)c2)cc1C | -0.472% (inactive) | –
Cc1nc(NC(=O)c2cccc(Cl)c2)sc1-c1csc(Nc2cccc(Cl)c2)n1 | – | 8.28 µM (active)
COc1ccc(NC(=O)N2CCCC2C(=O)NCc2ccccc2Cl)cc1 (stereo not drawn) | -14.8% (inactive) | –

Compound | activity change, negative = inhibition | Potency
COc1cccc(/C=N/Nc2cc(C)nc(-c3ccccc3O)n2)c1O | – | 3.7 µM (active)
CCC(C)N(C(=O)Cn1nc(C)c([N+](=O)[O-])c1C)C1CCS(=O)(=O)C1 (stereo not drawn) | 5.42% (inactive) | –
CCC(C)(C)n1nnnc1CN1CCN(c2nc3ccc(C)cc3cc2C#N)CC1 | -6.08% (inactive) | –
Cc1cc(N2C(=O)C3CCCN3C2c2ccc(Cl)c(Cl)c2)no1 (stereo not drawn) | 2.43% (inactive) | –
O=C(CSc1nn(-c2ccc(F)cc2)c(=S)s1)NC1CCS(=O)(=O)C1 (stereo not drawn) | -19.4% (inactive) | –
CCOc1ccccc1Oc1cn[nH]c1-c1ccc(OC)cc1O | – | 11.7 µM (active)
CCOC(=O)CN1CCC(c2ccccc2)CC1 | -10.5% (inactive) | –
O=C1NC(=O)C(c2ccc(Cl)cc2)N1 (stereo not drawn) | 11.5% (inactive) | –
COc1ccc(CCNC(=S)N2CCN(S(=O)(=O)c3ccc(Cl)cc3)CC2)cc1 | -0.768% (inactive) | –
COCC(=O)Nc1c(C(=O)N2CCCC2)oc2ccccc12 | 26.7% (inactive) | –
CCOc1ccc(-c2nnc(-c3ccco3)o2)cc1 | -31.2% (inactive) | –
CCCCNC(=O)c1c[nH]c2ccc(S(=O)(=O)Nc3ccc(OCC)cc3)cc2c1=O | -11.5% (inactive) | –
N=C(N)SCc1cccc2ccccc12 | – | 9.28 µM (active)
COCC(=O)N1CCc2ccc(NC(=O)c3ccccc3Cl)cc2C1 | -9.2% (inactive) | –
CC(c1ccccc1)(c1ccccc1)c1ccncc1 | – | 16.5 µM (active)
CCOc1cccc(=NC2CCCCC2)c2c(C)[nH]c(C)c12 | – | 2.33 µM (active)
CCOc1ccc(NC(=O)CCC(=O)n2nc(C)cc2C)cc1 | 11.4% (inactive) | –
Cn1c(=O)c2c(ncn2CC(COCc2ccccc2Cl)OCc2ccccc2Cl)n(C)c1=O (stereo not drawn) | – | 8.28 µM (active)
N=c1oc2ccccc2cc1C(=O)NCc1ccccc1 | 23.7% (inactive) | –
CCOC(=O)N1CCN(C(=O)c2cn(C)c3ccc(S(=O)(=O)N(CC)CC)cc3c2=O)CC1 | 7.13% (inactive) | –
COc1ccc(NC(=O)NN2CCN(C)CC2)c(OC)c1 | -8.77% (inactive) | –
CC[n+]1c(C)n(-c2ccccc2)c2ccc(NC(C)=O)cc21 | – | 4.65 µM (active)
COC(=O)c1cc(NC(=O)c2ccco2)ccc1N1CCOCC1 | 37.6% (inactive) | –
CC(=O)c1c(C)[nH]c(C(=O)COC(=O)CCOc2ccc(C)cc2)c1C | -21.9% (inactive) | –
CC(C)C(NC(=O)c1c(F)cccc1F)C(=O)NCc1ccncc1 (stereo not drawn) | 7.76% (inactive) | –
O=C(CC1NCCNC1=O)Nc1ccc(Oc2ccccc2)cc1 (stereo not drawn) | 34.8% (inactive) | –

Compound | activity change, negative = inhibition | Potency
CCN(CC(=O)NCCc1ccccc1)S(=O)(=O)c1ccccc1 | 1.84% (inactive) | –
CCOC(=O)N1CCC(NC(=O)CCc2ccccc2)CC1 | -17.2% (inactive) | –
c1ccc(-n2nnnc2-c2cccnc2)cc1 | 31.6% (inactive) | –
COc1ccc(NC(=O)C2CCC(CNS(=O)(=O)c3csc(C(N)=O)c3)CC2)cc1OC (stereo not drawn) | -9.3% (inactive) | –
CCN(CC)S(=O)(=O)c1ccc2[nH]c(=O)cc(C(=O)N(C)C3CCS(=O)(=O)C3)c2c1 (stereo not drawn) | -20.4% (inactive) | –
COc1ccc(N2CCN(C(=O)CCNC(=O)c3ccc(Br)cc3)CC2)cc1 | -16.9% (inactive) | –
COc1ccccc1NC(=O)CSc1nnc(C)n1CC1CCCO1 (stereo not drawn) | 0.849% (inactive) | –
Cc1ccc(C)c(N2CCN(C(=O)CCCCn3c(=O)[nH]c4ccccc4c3=O)CC2)c1 | 46.1% (inactive) | –
CC(C(=O)c1ccc(-c2ccccc2)cc1)[n+]1cccc(Br)c1 (stereo not drawn) | 43.3% (inactive) | –
Clc1ccc2c(c1)C1=C(C(c3ccncc3)O2)C(c2ccc(Br)cc2)n2ncnc2N1 (stereo not drawn) | – | 13.1 µM (active)
Cn1c(Nc2ccccc2)cc(=O)n(C)c1=O | -11.8% (inactive) | –
Cc1cc(NC(=O)CSc2nc3cc(Cl)ccc3c(=O)n2Cc2ccco2)no1 | 13% (inactive) | –
COc1cccc(-c2ccc(SCC(=O)N3CCN(c4ccccc4)CC3)nn2)c1 | -4.56% (inactive) | –
CCOC(CNC(=O)C1CCN(S(=O)(=O)c2ccc3nc4c(c(C(=O)O)c3c2)CC(C)CC4)CC1)OCC (stereo not drawn) | 8.14% (inactive) | –
COc1ccccc1N1CCC(N2CCN(CC(C)(C)C)C(CCO)C2)CC1 (stereo not drawn) | -4.92% (inactive) | –
O=C(NCc1ccc2c(c1)OCO2)c1cc(F)c(F)cc1Cl | 65.5% (inactive) | –
COc1ccc(NS(=O)(=O)c2ccc(N3CCN(CCO)CC3)c([N+](=O)[O-])c2)cc1 | -3.24% (inactive) | –
CN(C)CCSc1nc(N)c2c3c(sc2n1)COC(C)(C)C3 | -25.5% (inactive) | –
Cc1c(Cc2ccccc2)c(=O)oc2cc(OCC(N)=O)ccc12 | – | 4.15 µM (active)
Cc1cc(C)n2nc(C(=O)OC(C)C(=O)c3cc(C)c(C)cc3C)nc2n1 (stereo not drawn) | 11.2% (inactive) | –
Cc1ccc(CNC(=O)C(=O)c2cn(CC(=O)N3CCCC3)c3ccccc23)cc1 | 12% (inactive) | –
O=C1C2CCCN2C(=O)N1CCCCN1CCN(c2cccc(C(F)(F)F)c2)CC1 (stereo not drawn) | -19.8% (inactive) | –
O=C(c1cc2ccccc2o1)N1CCN(c2cccc(C(F)(F)F)c2)CC1 | 7.94% (inactive) | –
CCOc1ccc(CC(=O)NC2CCN(Cc3ccccc3)CC2)cc1 | 1.1% (inactive) | –
CS(=O)(=O)N1CCN(C(=O)CSc2ccccc2)CC1 | 14.8% (inactive) | –
